GSH fluor – compound fluorescence on glutathione beads, profiling panel, artefact control, biophysical, 488/530 nm, flow cytometry; GSH beads flow cytometry, compound fluorescence 488/530 nm; hits give high values; hit rate 0.25% among 190,000; fluorescence (KMESF) at 10 µM; AID 1776, 2009; in the data active = fluorescence above about 89;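 also: glutathione beads carrying GST-tagged Bcl family fusion proteins plus one bare bead set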
RGS7-Gao reg – RGS7-Galphao binding modulators, primary screen, biochemical, multiplexed bead flow cytometry. hit rate 0.35% among 220,000. AID 1439, 2008. actives lie on both sides. Guanine nucleotide-binding protein G(o) subunit alpha (Homo sapiens), P09471. binding response (% of control), % at 10 µM; in the data active = binding response below about 49% or above about 150%; inconclusive = no clear call, values can overlap the other calls; inactive = in between;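 also: fluorescent Galphao held in activated GDP-AlF4 state binding bead-coupled RGS7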
Target sequence (P09471 whole entry, looked up): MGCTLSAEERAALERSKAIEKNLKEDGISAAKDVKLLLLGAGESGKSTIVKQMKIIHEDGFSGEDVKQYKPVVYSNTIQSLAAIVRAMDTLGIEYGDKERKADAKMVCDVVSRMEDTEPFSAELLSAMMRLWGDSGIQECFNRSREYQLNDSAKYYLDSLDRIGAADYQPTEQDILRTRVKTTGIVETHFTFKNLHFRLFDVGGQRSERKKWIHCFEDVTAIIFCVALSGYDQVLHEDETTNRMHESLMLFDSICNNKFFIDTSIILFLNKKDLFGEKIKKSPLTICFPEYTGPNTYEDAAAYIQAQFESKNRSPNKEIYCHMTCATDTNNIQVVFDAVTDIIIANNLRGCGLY
RGS8-Gao – RGS8-Galphao binding modulators, primary screen, biochemical, multiplexed bead flow cytometry. actives lie on both sides. hit rate 0.34% among 220,000. Guanine nucleotide-binding protein G(o) subunit alpha (Homo sapiens), P09471. response (percent of control binding), % at 10 µM; in the data active = response below about 60% or above about 140%; inactive = in between;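 also: Galphao activated as the GDP aluminium fluoride complex binding bead-coupled RGS8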
RGS4-Gao reg – modulators of RGS4 binding to Galphao, primary screen, biochemical, multiplexed bead flow cytometry. Guanine nucleotide-binding protein G(o) subunit alpha (Homo sapiens), P09471. actives lie on both sides. binding response (% of control), % at 10 µM. hit rate 0.33% among 220,000. AID 1415, 2008; in the data active = binding response below about 49% or above about 150%; inactive = in between;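 also: fluorescent Galphao activated with aluminum fluoride binding bead-coupled RGS4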
RGS16-Gao – modulators of RGS16 binding to Galphao, primary screen, biochemical, human proteins, multiplexed bead flow cytometry; Regulator of G-protein signaling 16 (Homo sapiens) + Guanine nucleotide-binding protein …; bead-based flow cytometry RGS16-Galphao binding, fluorescence; actives lie on both sides; binding response (% of control), % at 10 µM; hit rate 0.38% among 220,000;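 also: Galphao activated by GDP with aluminum fluoride before binding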
Target sequence (O15492 whole entry, looked up): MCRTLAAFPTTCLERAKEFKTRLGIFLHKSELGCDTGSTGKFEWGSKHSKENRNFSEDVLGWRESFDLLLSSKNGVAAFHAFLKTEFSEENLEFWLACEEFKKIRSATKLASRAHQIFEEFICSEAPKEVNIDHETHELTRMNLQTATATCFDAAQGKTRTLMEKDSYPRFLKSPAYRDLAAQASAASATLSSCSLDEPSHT
Target sequence (P09471 whole entry, looked up): as the sequence (P09471 whole entry, looked up) above
Avidin bead fluor – green autofluorescence of compounds with avidin beads – biophysical, 488/530 nm, flow cytometry, artefact control, profiling panel; hit rate 0.38% among 220,000; compound fluorescence 488/530 nm; hits give high values; fluorescence (KMESF) at 10 µM; in the data active = fluorescence above about 47
RGS4-Gao HTS – modulators of RGS–Galpha-o binding, primary screen, biochemical, multiplexed beads, flow cytometry, RGS4/7/8/16/19 | shares compounds with RGS16-Gao | multiplexed bead flow cytometry | RGS4–Galpha-o binding response, % at 10 µM | hit rate 99% among 1,600;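 also: fluorescently labeled Galpha-o bound to GDP with aluminium fluoride binding biotinylated RGS beads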
Avidin counter – disruption of biotin probe capture by avidin, counter-screen for RGS protein interaction modulators, biochemical, flow cytometry, bead-based; inhibition, % at 10 µM; 1,700 tested, under 10 active; streptavidin beads, fluorescein-biotin binding; shares compounds with RGS16-Gao;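 active = inhibition above 50%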;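 also: median green fluorescence of gated singlet beads compared with DMSO control wells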
RGS8-Gao single – RGS8-Galphao binding modulators, confirmation, biochemical, multiplexed bead flow cytometry, single concentration. AID 1836, 2009. bead-based flow cytometry RGS8-Galphao binding, fluorescence; actives lie on both sides. shares compounds with RGS16-Gao. binding response (% of control), % at 10 µM. hit rate 3% among 1,700; in the data active = binding response below about 72% or above about 130%; inactive = in between;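 also: Galphao activated as GDP AlF4 complex before binding bead RGS8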
RGS7-Gao confirm – RGS7-Galphao binding modulators, confirmation, biochemical, multiplexed bead flow cytometry, single concentration; shares compounds with RGS16-Gao; bead-based flow cytometry RGS7-Galphao binding; actives lie on both sides; response (percent of control binding), % at 10 µM; hit rate 7.8% among 1,700; AID 1837, 2009; in the data active = response below about 75% or above about 130%; inactive = in between;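 also: fluorescent Galphao activated with GDP and aluminum fluoride binding bead-coupled RGS7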
RGS16-Gao conf – modulators of RGS16-Galphao protein binding, confirmation, biochemical, single concentration, multiplexed bead flow cytometry; shares compounds with RGS16-Gao; bead-based flow cytometry; actives lie on both sides; response (% of control binding), % at 10 µM; hit rate 4% among 1,700; AID 1838, 2009; in the data active = response below about 74% or above about 130%; inactive = in between;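 also: Galphao activated as the GDP aluminium fluoride complex binding bead-coupled RGS16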
RGS4-Gao confirm – modulators of RGS4-Galphao protein binding, confirmation, biochemical, single concentration, multiplexed bead flow cytometry; shares compounds with RGS16-Gao; actives lie on both sides; binding response (% of control), % at 10 µM; hit rate 4% among 1,700; AID 1840, 2009; in the data active = binding response below about 74% or above about 130%; inactive = in between
RGS19-Gao single – regulators of RGS19-Galphao binding, confirmation, biochemical, single point, multiplexed bead flow cytometry | AID 1841, 2009 | bead-based flow cytometry RGS19-Galphao binding; actives lie on both sides | response (percent of control binding), % at 10 µM | shares compounds with RGS16-Gao | hit rate 5% among 1,700; in the data active = response below about 50% or above about 160%; inactive = in between
Each line names hits and unclear results; the compound was inactive in the other large screens (follow-up assays come after a bar, where shown); [ ] = dose if it differs, or a comment. Rows were chosen to be rich in hits. Some 1.2% of all compounds tested hit in one or more screens of this group. Unless noted, no rule for the calls is given here.

Cn1c(SCC(=O)c2ccccc2)nnc1-c1cccc(N)c1	RGS16-Gao -92 | RGS4-Gao HTS 60 | Avidin counter inactive | RGS8-Gao single inactive | RGS7-Gao confirm inactive | RGS16-Gao conf inactive | RGS4-Gao confirm inactive | RGS19-Gao single inactive
COC(C(=O)Nc1ccc(S(=O)(=O)Nc2c(C)cccc2C)cc1)c1ccccc1 (stereo unspecified)	none
Cc1onc(-c2ccccc2Cl)c1C(=O)c1ccccc1	RGS7-Gao reg inconclusive, RGS8-Gao 7.7, RGS4-Gao reg -27.7, RGS16-Gao -15.7 (no result: GSH fluor) | Avidin counter inactive | RGS8-Gao single inactive | RGS7-Gao confirm inactive | RGS16-Gao conf inactive | RGS4-Gao confirm inactive | RGS19-Gao single inactive
COc1ccc2c(c1)c1nc(SCC(C)C)n(CCO)c(=O)c1n2C	RGS7-Gao reg 42, RGS8-Gao 49, RGS4-Gao reg 41 | Avidin counter inactive | RGS8-Gao single inactive | RGS7-Gao confirm inactive | RGS16-Gao conf inactive | RGS4-Gao confirm inactive | RGS19-Gao single inactive
CCc1nc(SCC(=O)c2ccc3c(c2)OCCO3)c2ccccc2n1	RGS8-Gao 142[activator] | RGS4-Gao HTS 120 | Avidin counter inactive | RGS8-Gao single inactive | RGS7-Gao confirm inactive | RGS16-Gao conf inactive | RGS4-Gao confirm inactive | RGS19-Gao single inactive
COc1ccc(-c2c(C#N)c(C)nc3c2C(=O)c2ccccc2-3)cc1	none
Cc1ccc(S(=O)(=O)N2CCC(C(=O)N[C@H](C(=O)NC3CCS(=O)(=O)C3)C(C)C)CC2)cc1 (stereo partly specified)	none
O=C(c1ccco1)N1CCN(CCCCOc2cccc3ccccc23)CC1	none
O=C(O)CCSc1nnc(SCC(=O)NCC(F)(F)F)s1	RGS16-Gao 8.8 | RGS4-Gao HTS 92.9 | Avidin counter inactive | RGS8-Gao single inactive | RGS7-Gao confirm inactive | RGS16-Gao conf inactive | RGS4-Gao confirm inactive | RGS19-Gao single inactive
COc1ccc(NC(C)=O)cc1NC(=O)CN1CCN(C(=O)c2ccco2)CC1	RGS8-Gao 153[activator] | RGS4-Gao HTS 130 | Avidin counter inactive | RGS8-Gao single inactive | RGS7-Gao confirm inactive | RGS16-Gao conf inactive | RGS4-Gao confirm inactive | RGS19-Gao single inactive
O=C(CSc1nc2ccccc2s1)N/N=C/c1ccco1	none
COc1ccccc1NC(=O)N1CCC(c2nc3cc(C)c(C)cc3[nH]2)CC1	none
C=CCNCCCOc1ccc(C)cc1Br	RGS16-Gao 24.1 | RGS4-Gao HTS 89.8 | Avidin counter inactive | RGS8-Gao single inactive | RGS7-Gao confirm inactive | RGS16-Gao conf inactive | RGS4-Gao confirm inactive | RGS19-Gao single inactive
Cc1c(Cl)cccc1NC(=S)N(C)CCC#N	none
CCOC(=O)CNC(=O)CSc1nnc(SCC(=O)NCC(=O)OCC)s1	none
Cc1ccccc1NC(=O)C(NC1CCCCC1)C(C)C (stereo unspecified)	none
Cn1c(=O)c2c(nc(Sc3ncnn3CC(=O)NC3CCCCC3)n2C)n(C)c1=O	RGS7-Gao reg inconclusive (no result: GSH fluor)
Fc1ccc(Cn2nnnc2C(c2ccc(Cl)cc2)N2CCSCC2)cc1 (stereo unspecified)	none
N#C/C(=C\c1ccc(N2CCCCC2)o1)C(N)=O	none
CC(/C=N/n1c(-c2ccco2)n[nH]c1=S)=C\c1ccco1	RGS16-Gao -3.8 | RGS4-Gao HTS 73 | Avidin counter inactive | RGS8-Gao single inactive | RGS7-Gao confirm inactive | RGS16-Gao conf inactive | RGS4-Gao confirm inactive | RGS19-Gao single inactive
CC(C)CC(C)c1cc(N)nc2nc3ccccc3n12 (stereo unspecified)	none
O=C1C(Cl)=C(N2CCCCC2)C(=O)C(Cl)=C1c1cnc(N2CCCCC2)s1	RGS7-Gao reg 43, RGS8-Gao 50 | RGS4-Gao HTS 69 | Avidin counter inactive | RGS8-Gao single 37 | RGS7-Gao confirm 16 | RGS16-Gao conf 27 | RGS4-Gao confirm 59 | RGS19-Gao single -8.5
CCC(CC)C(=O)NCCc1ccc(OC)cc1	RGS4-Gao reg 238[activator] (no result: RGS7-Gao reg, RGS8-Gao, RGS16-Gao, Avidin bead fluor) | Avidin counter inactive | RGS8-Gao single inactive | RGS7-Gao confirm inactive | RGS16-Gao conf inactive | RGS4-Gao confirm inactive | RGS19-Gao single inactive
O=C(O)CCC(=O)Nc1sc2c(c1C(=O)Nc1cccc3ccccc13)CCCCC2	RGS7-Gao reg 190.5[activator], RGS8-Gao 173.5[activator], RGS4-Gao reg 192.6[activator] | Avidin counter inactive | RGS8-Gao single inactive | RGS7-Gao confirm inactive | RGS16-Gao conf inactive | RGS4-Gao confirm inactive | RGS19-Gao single inactive
CCN(CC)C(=O)CSc1nc(O)cc(=O)n1C	none
CC(C)(C)C(=O)Nc1ccccc1C(=O)OCC(=O)c1ccc2c(c1)OCCO2	none

High-throughput results from PubChem BioAssay.
